Cycloheximide cs: Cycloheximide Counterscreen for Small Molecule Inhibitors of Shiga Toxin | max response, % | cell reporter, cycloheximide protein synthesis inhibition counterscreen | actives 12% (n = 300,000); in the data active means max response mostly above about 13%, no sharp cut-off; inactive means mostly below about 14%; further: read at 38.3 µM for the half of the compounds with a filed dose; 0% is about no effect
HCMV inh: qHTS Assay for inhibitors of the human cytomegalovirus (HCMV); HFF cells, HCMV-luciferase reporter, 72 h; active compounds read low; activity change, negative = inhibition, % at 57.5 µM; actives 4.5% (n = 410,000); in the data active means activity change below about -60%; inconclusive means no clear call, values can overlap the other calls; inactive means above about -39%; further: on the % scale 0 is the no-effect control and ±100 the full control effect
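HFF cells seeded 16 h at 37C, treated with compounds, infected with luciferase-reporter HCMV at MOI 1 PFU/cell; luciferase read at 72 h post infection, normalized to buffer-only and Salinomycin controls.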
Shiga toxin inh: A qHTS for Small Molecule Inhibitors of Shiga Toxin. Vero cells, Shiga toxin protein synthesis inhibition reporter. inhibition, % at 38.7 µM. actives 9.2% (n = 290,000); in the data active means inhibition mostly above about 28%, no sharp cut-off; inactive means mostly below about 43%; further: 0% is about no effect
Pf growth 96h: Primary qHTS for delayed death inhibitors of the malarial parasite plastid, 96 hour incubation. Potency, µM (series often up to 28.7 µM), for the others: at the highest dose activity change, negative = inhibition, hits mostly inhibitors. P. falciparum luciferase reporter growth, 96 h. actives 6.9% (n = 320,000); further: potency means the concentration at half of the fitted maximal effect; on the % scale 0 is the no-effect control and ±100 the full control effect
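Luminescence readout: decreased luciferase signal marks inhibited growth of reporter-expressing P. falciparum in infected red cells (2% hematocrit, 0.05% parasitemia final), exposed to compound two generations (96 h, 37 C, 5% CO2).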
Pf growth 48h: Primary qHTS for delayed death inhibitors of the malarial parasite plastid, 48 hour incubation; AID 504832, 2011; actives 5.9% (n = 310,000); Potency, µM (series often up to 28.7 µM), for the others: top-dose activity change, negative = inhibition, usual class: inhibitors; P. falciparum luciferase growth in erythrocytes, 48 h; further: potency means the concentration at half of the fitted maximal effect; on the % scale 0 is the no-effect control and ±100 the full control effect
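Compounds are pin-transferred into medium, infected erythrocytes (2% hematocrit, 0.1% parasitemia final) are added, and plates sit one parasite generation at 37 C in 5% CO2. Detection reagent is then added and luminescence measured.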
HCV inh: qHTS Assay for Inhibitors of Hepatitis C Virus (HCV); Potency, µM (series often up to 41.8 µM), inactives show at the top dose activity change, negative = inhibition, actives largely listed as inhibitors; actives 3.4% (n = 340,000); AID 651820, 2012; Huh7.5.1 HCVcc-Cre infection, luciferase reporter, 44 h; further: potency means the concentration at half of the fitted maximal effect; on the % scale 0 is the no-effect control and ±100 the full control effect
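Reporter virus HCVcc-Cre (~0.5 moi) infects cells exposed to compound; seeding density 1,000 cells/well with 4 h settling beforehand. Luminescence, 15 sec read, taken 44 h post-infection following a 15 min RT substrate incubation.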
Active calls of the source: *. Hits are enriched below; roughly 21% of the tested compounds scored in any of these assays. Unless noted, the call rests on the fitted dose curve; in most records, active means well fitted inhibition curve with a large enough effect; inconclusive means small, poorly fitted or top-dose-only effect, or another doubt; inactive means no such curve, though single readings can be large or run the other way.

Cc1ccccc1NC(=O)NCCCCc1ccccc1 was read as Cycloheximide cs 3, HCMV inh 25, Shiga toxin inh 39*, Pf growth 96h -91%, Pf growth 48h inconclusive and HCV inh inconclusive.
For Cc1cccc(C(=O)OCC(=O)NC(=O)c2ccccc2)c1O the results were HCMV inh 1, Pf growth 96h -4%, Pf growth 48h 35% and HCV inh 6%.
Screening CCCSc1ccc([C@@H]2[C@H]3C(=O)N(CC)C(=O)[C@H]3[C@]3(C(=O)OC)CCCN23)cc1 returned HCMV inh 20, Pf growth 96h 15µM*, Pf growth 48h 9.3µM* and HCV inh 0%.
Screening Fc1ccc(NC(=S)Nc2cccc3cnccc23)cc1 returned Cycloheximide cs 17*, HCMV inh -32, Shiga toxin inh 32, Pf growth 96h inconclusive, Pf growth 48h inconclusive and HCV inh -26%.
COc1ccc(C2SCC(=O)N2c2nc3ccccc3s2)cc1 (stereo not drawn) was read as Cycloheximide cs 42*, HCMV inh inconclusive, Shiga toxin inh 111*, Pf growth 96h 317%, Pf growth 48h 35% and HCV inh -18%.
For COc1cc(OC)c(OC)cc1/C=N/Nc1nc2ccccc2[nH]1 the results were Cycloheximide cs -2, HCMV inh 3, Shiga toxin inh -2, Pf growth 96h 1.9µM*, Pf growth 48h 1µM* and HCV inh -8%.
CCOC(=O)c1c(NC(=O)c2ccc(S(=O)(=O)N(C)CC3CCCO3)cc2)sc2c1CCN(C)C2 (stereo not drawn) was read as Cycloheximide cs 1, HCMV inh 25, Shiga toxin inh -6, Pf growth 96h inconclusive, Pf growth 48h inconclusive and HCV inh 13µM*.
COc1cc(OC)cc(C(=O)Nc2ccc(S(=O)(=O)Nc3nc(C)cc(C)n3)cc2)c1 was read as Cycloheximide cs 2, HCMV inh 5, Shiga toxin inh -9, Pf growth 96h inconclusive, Pf growth 48h 6% and HCV inh 12%.
`COC(=O)c1ccc(N2C(c3cccc(OC)c3)=Cc3ccc(F)cc3C2c2c(C)[nH]c3ccccc23)cc1` (stereo not drawn) gave HCMV inh 4.
`O=C(O)CCC(=O)Nc1ccc(C(=O)OCC(=O)c2ccc(Cl)cc2Cl)cc1` gave Cycloheximide cs -3, HCMV inh -24, Shiga toxin inh -17, Pf growth 96h 4%, Pf growth 48h -3% and HCV inh 5%.
For Cc1cccc(-n2ncc3c2CCCC3NC(=O)C2CCOCC2)c1C (stereo not drawn) the results were Cycloheximide cs -2, HCMV inh -38, Shiga toxin inh -18, Pf growth 96h -15%, Pf growth 48h -15% and HCV inh 22µM*.
`Cc1ccc2cc(/C=N/NC(=O)c3ccccc3[N+](=O)[O-])c(Cl)nc2c1` gave Cycloheximide cs 16, HCMV inh -10, Shiga toxin inh 15, Pf growth 96h -37%, Pf growth 48h 12% and HCV inh -18%.
`Cc1ccc(NC(=O)CSc2nnc(-c3ccco3)c(-c3ccco3)n2)cc1` gave Cycloheximide cs 15, HCMV inh 10, Shiga toxin inh 1, Pf growth 96h inconclusive, Pf growth 48h -12% and HCV inh inconclusive.
`NNc1ccc2c(C(F)(F)F)cc(C(F)(F)F)nc2n1` gave Cycloheximide cs 1, HCMV inh -24, Shiga toxin inh 22, Pf growth 96h 15%, Pf growth 48h inconclusive and HCV inh inconclusive.
For COc1ccc(S(=O)(=O)Nc2ccccc2OC)cc1NC(=O)CC1CC2CCC1C2 (stereo not drawn) the results were Cycloheximide cs -1, HCMV inh inconclusive, Shiga toxin inh 6, Pf growth 96h inconclusive, Pf growth 48h -4% and HCV inh 6.3µM*.
Screening COc1ccc(C(=O)NCc2nnc(SCC(=O)N3CCCCCC3)o2)cc1OC returned Cycloheximide cs -2, HCMV inh 18, Shiga toxin inh -5, Pf growth 96h -14%, Pf growth 48h 5% and HCV inh -1%.
Cc1noc(C)c1S(=O)(=O)N1CCCC(C(=O)NCc2ccccc2Cl)C1 (stereo not drawn) was read as Cycloheximide cs -2, HCMV inh -6, Shiga toxin inh -7, Pf growth 96h 5.9µM*, Pf growth 48h 1% and HCV inh 7%.
`O=[N+]([O-])c1cccc2nc(-c3ccccc3)c(-c3ccccc3)nc12` gave Cycloheximide cs -1, HCMV inh -101*, Shiga toxin inh 12, Pf growth 96h -4%, Pf growth 48h -15% and HCV inh -9%.
CCCc1nn(C)c(C(=O)Nc2cccc(C)c2)c1Cl was read as Cycloheximide cs 58*, HCMV inh -32, Shiga toxin inh 55*, Pf growth 96h 185%, Pf growth 48h 114% and HCV inh -3%.
For O=C1C=C(O)c2cccc(O)c2C1=O the results were Cycloheximide cs 5, HCMV inh 24, Shiga toxin inh 5, Pf growth 96h inconclusive, Pf growth 48h -6% and HCV inh 2%.
`CCOc1cc(CNC(=O)NC2COc3ccc(OC)cc3C2)cc(OCC)c1OCC` (stereo not drawn) gave HCMV inh -6.
`Cc1ccc(Cn2c(CN3CCC(C(=O)NCc4cccnc4)CC3)cc3ccccc32)cc1` gave HCMV inh 3.
Screening Cc1cccc(N2CCN(C(=O)COc3ccc4c(C)cc(=O)oc4c3C)CC2)c1C returned Cycloheximide cs 2, HCMV inh -34, Shiga toxin inh -8, Pf growth 96h inconclusive, Pf growth 48h 12µM* and HCV inh 10µM*.
Screening CC(=O)Nc1ccc(-c2nc3ccc(NC(C)=O)cc3o2)cc1 returned Cycloheximide cs 34*, HCMV inh 176, Shiga toxin inh 79*, Pf growth 96h 35%, Pf growth 48h 67% and HCV inh -3%.
For Cc1cccc(Cn2cc(C(=O)c3ccccc3)c(=O)c3cc4c(cc32)OCO4)c1 the results were HCMV inh -14.
CN(Cc1ccccc1)c1nc(-c2ccc([N+](=O)[O-])cc2)nc2ccccc12 was read as Cycloheximide cs -6, HCMV inh -40, Shiga toxin inh -1, Pf growth 96h inconclusive, Pf growth 48h 10% and HCV inh -2%.
`O=C(COc1ccc2c(c1)C(=O)CC1(CCCCC1)O2)NCc1ccccc1` gave Cycloheximide cs -3, HCMV inh -27, Shiga toxin inh 18, Pf growth 96h 3.7µM*, Pf growth 48h 8.3µM* and HCV inh inconclusive.
Cc1c(C(=O)NCCc2ccccc2)oc2ccccc12 was read as Cycloheximide cs 29*, HCMV inh 121, Shiga toxin inh 75*, Pf growth 96h -9%, Pf growth 48h 245% and HCV inh 6%.
Screening COc1ccccc1C(=O)C1CCCN(C(=O)Nc2ccccc2F)C1 (stereo not drawn) returned Cycloheximide cs 28*, HCMV inh 71, Shiga toxin inh 73*, Pf growth 96h inconclusive, Pf growth 48h 93% and HCV inh -10%.
Screening O=C(O)C1=CC[C@@H](c2ccc(Cl)cc2)N(S(=O)(=O)c2ccc(Cl)cc2)[C@H]1c1cccc(Cl)c1 returned HCMV inh -3, Pf growth 96h inconclusive, Pf growth 48h inconclusive and HCV inh 0%.

Compound activity as filed in PubChem.
